The results in this text go back to the supplement of paper PMC6555819.

The experiment relates to RXRa homodimer (NR concentration 180 nM). Nature of the experiment: PBM binding z-score (relative to random genomic background probes); higher = stronger binding; sequences stand for … in GC…GCGATTGACAGCGTAGAATGAAGG
An outline of the steps: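 On custom Agilent 4×180K arrays, double-stranded probes with 34-nt variable regions carried direct-repeat seeds, single-nucleotide variants, half-site ablations or random human genomic background. Ligand-free nuclear receptor dimers were applied for 1 h, and binding was read with antibodies against each partner (one per run). Binding z-scores come from regression-normalized fluorescence, with the random background probes as reference.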
For the sequence CCAGAAAGGTGAGAAGGTAACTCAGCCTCGATTA, the PBM binding z-score came out at 1.53.

Regarding GCTTACGGGTCAAAGGTTATTGCATGAATAGAAT, the PBM binding z-score came out at 9.29.

Turning to CAAACTAGGTCAAATGTCAAAGTCGAGCCAACCA, the PBM binding z-score worked out at 5.14.

The sequence CGAACTAGGTCATCCAGGACAGCGAATACATTGA displayed a PBM binding z-score of 2.73.

Consider TCATATAGGTAAACAGGTGACAGTCCGTAAGTTA, for which the PBM binding z-score was 1.12.

As to GCAGACAGGTGAAACGCAGGTAACACAGGGTGGC, the PBM binding z-score came out at 0.886.

With AGAATGAGCTTATACGTAGATCAGGGAAGAAAGT, the PBM binding z-score was -0.13.

Sequence TCTGCTAGGTCAGTTGGTAAGCTAACGAGCTGCC showed a PBM binding z-score of 0.543.

For TCTATTAGTTGATGGGCAACCGACGAGTCCGTTT, the PBM binding z-score worked out at 0.101.

Sequence ACTACTTGGTCAGCTGAGGTCACACACAATTCGG had a PBM binding z-score of 4.45.

ATCGAAAGGTCGAGCTGAGTATAGAGAAAGGGAA: the PBM binding z-score was 4.35.

Sequence TCTGCTAGGTCAGTTGGTCACCTAACGAGCTGCC displayed a PBM binding z-score of 1.15.

CCGACTGGGGCATAAGGTTAGCATAAGCCAGCCC had a PBM binding z-score of 0.224.

Consider CGAACTAGGTTAGAACAGGACAGTGAAGGATGAT, for which the PBM binding z-score came out at 0.171.

As to ATACCCAGGTGATCGTGAGGTCGTTGATACTAAC, the PBM binding z-score worked out at 1.39.

Consider TAGCCTAGGGCATGCGGGCCAGTATAGTGTCGGC, for which the PBM binding z-score was -0.233.

On to ATATGTAGGTTAGCTGTGGTCATTCAGACTAGGC, for which the PBM binding z-score amounted to 0.643.

Take TCTAGCAGGCCAGAGAGTCACTCAAGAGGTACGG: the PBM binding z-score is 0.33.
